Assay results taken from PubChem BioAssay AID2314 (National Center for Advancing Translational Sciences (NCATS), 2010).
Hit rate of the full screen: of about 300,000 compounds, about 37,000 (12%) were called active. No stated cut-off is given here; in the data, active means max response mostly above about 13% (no sharp cut-off); inactive means mostly below about 14%. This excerpt belongs to a sample that is enriched for actives.

Assay: Cycloheximide Counterscreen for Small Molecule Inhibitors of Shiga Toxin; further: read at 38.3 µM for the half of the compounds with a filed dose; 0% is about no effect
Conditions: cell reporter, cycloheximide protein synthesis inhibition counterscreen; active compounds read high

Compound | max response
O=C(C/C(=N\NC(=O)c1ccccc1Br)C(F)(F)F)c1cccs1 | -1.94% (inactive)
COc1cccc(N2C(=O)CN(Cc3ccccc3)C2=S)c1 | -1.8% (inactive)
Fc1ccc2nc(-c3ccccc3)nc(SCc3nnc(-c4ccccc4)o3)c2c1 | -4.64% (inactive)
Cc1ccc(SCC(=O)c2sc(-c3ccccc3)nc2C)cc1 | -0.538% (inactive)
COc1ccc(-n2nnnc2SCC(=O)c2ccc(OC)c(OC)c2)cc1 | -0.506% (inactive)
COc1ccc(C2NC(=O)N(C)C(C)=C2[N+](=O)[O-])cc1 (centres undefined) | -2.28% (inactive)
C=CCOc1ccc(C(=O)Nc2ccccc2C(=O)N2CCCC2)cc1 | -1.61% (inactive)
CSc1nc2sc3c(c2c(=O)[nH]1)CCc1ccccc1-3 | -2.09% (inactive)
O=C(NCCOc1cccnc1)c1ccc(OC2CCN(Cc3ccccn3)CC2)cc1 | 10.4% (inactive)
Cc1ccc(NC(=O)CC2S/C(=N/N=C3\CCCc4ccccc43)NC2=O)cc1 (centres undefined) | -4.9% (inactive)
Cc1cccc(NC(=O)c2cc(S(=O)(=O)N3CCC4(CC3)OCCO4)ccc2F)c1 | -1.02% (inactive)
Cc1ccc(/C=N/NC(=O)c2cc3ccccc3cc2O)o1 | 19.4% (active)
Cc1ccc(-c2cn(S(=O)(=O)c3cccc([N+](=O)[O-])c3)nc2N)cc1 | -2.07% (inactive)
O=C(COC(=O)CCCNC(=O)c1ccc(Cl)cc1)Nc1cc(Cl)ccc1Cl | -0.294% (inactive)
CCOC(=O)c1cnc(-c2ccccc2)nc1Oc1ccc(C)cc1 | -0.445% (inactive)
CS(=O)(=O)N1CCN(c2cccc(Cl)n2)CC1 | -1.63% (inactive)
Cc1n[nH]c(=O)c2c1nnn2Cc1ccc(F)cc1 | -2.69% (inactive)
COc1ccc(Nc2nc(=O)[nH]nc2C)cc1 | -2.63% (inactive)
O=C(COC(=O)c1ccc(Cl)nc1)NCc1cccs1 | -2.61% (inactive)
CCc1ccc(-c2nnn(Cc3nc4ccccc4s3)n2)cc1 | 38.7% (active)
CSc1ncccc1C(=O)Nc1nc2ccc(F)cc2s1 | 53.4% (active)
CC(C)(CCl)C(=O)Nc1ccc(Sc2ccc(F)cc2)cc1 | 31% (active)
Cc1ccc(SCCN2C(=O)NC(C)(C)C2=O)cc1 | -0.406% (inactive)

Compound | max response
Cc1ccc2nc(SCC(=O)NC3CCCC3)[nH]c2c1 | -3.78% (inactive)
O=C1Nc2cc(Cl)c(Cl)cc2N(O)N1c1cc(Cl)cc(Cl)c1 | -2.32% (inactive)
C[C@@H](NC(=O)[C@@H]1Cc2ccccc2CN1)C(=O)NC1CCCC1 | -1.91% (inactive)
Clc1ccc(N/N=C/c2cccs2)nn1 | 22.2% (active)
Cc1cc(=O)[nH]c(N/N=C/c2ccc3c(c2)OCCO3)n1 | 38.7% (inactive)
COc1ccc(C2CC(c3cccs3)=Nc3ccccc3S2)cc1OC (centres undefined) | 30.8% (active)
NS(=O)(=O)c1ccc(CCNC(=O)c2nc(CS(=O)(=O)c3ccc(Cl)cc3)no2)cc1 | -2.33% (inactive)
COc1ccc(NC2=CC(=S)NC(C)(C)C2)cc1 | -1.18% (inactive)
CCOc1ccc2nc(NC(=O)c3cc([N+](=O)[O-])ccc3N3CCOCC3)sc2c1 | 11.9% (inactive)
CCN(CC)c1ccc(C(=O)NNC(=O)CCc2nc3ccccc3c(=O)[nH]2)cc1 | 8.34% (inactive)
O=C(CCC(=O)N/N=C/c1ccc(Br)o1)N/N=C/c1ccc(Br)o1 | -1.8% (inactive)
Cc1ccc(NNC(=O)c2cccs2)cc1Cl | 9.69% (inactive)
CCc1cccc(NC(=O)C2CCCN(S(=O)(=O)c3ccc4[nH]c(=O)ccc4c3)C2)c1 (centres undefined) | 14.1% (inactive)
Cc1cccc(OCC(=O)Nc2ccc(C(=O)O)cc2NC(=O)COc2cccc(C)c2)c1 | 2.91% (inactive)
Cc1cc(NC(=O)CN2CCCCC2C)nc2c1c(=O)oc1ccccc12 (centres undefined) | 0.268% (inactive)
O=C(Nc1ccc2ccccc2c1)/C(=C/c1cccc(Br)c1)NC(=O)c1ccco1 | -5.2% (inactive)
Cc1ccc(S(=O)(=O)N[C@@H](Cc2ccccc2)C(=O)N2CCC(C(=O)N[C@H](C(=O)O)C(C)O)CC2)cc1 (some centres undefined) | -0.605% (inactive)
O=C(Cn1cc(/C=N/NC(=O)c2cccc(C(F)(F)F)c2)c2ccccc21)Nc1ccc(F)cc1 | 2.04% (inactive)
CSc1nc2ccc(NC(=O)c3c(F)cccc3F)cc2s1 | 48.4% (active)
CCOC(=O)C1(CCOC)CCN(Cc2cc3ccccc3s2)CC1 | -0.534% (inactive)
CC(C)CNC(=O)c1cc(-c2ccc(Br)cc2)on1 | 36% (active)
CCn1c(SCc2cccc(C(=O)O)c2)nnc1-c1ccc(Cl)cc1 | -1.44% (inactive)
COc1ccc(CNC(=O)C2CC(c3ccc(C(F)(F)F)cc3)=NO2)cc1 (centres undefined) | -0.982% (inactive)

Compound | max response
COc1ccccc1Nc1nc(N)nc(CSC(=S)N2CCOCC2)n1 | 23.7% (active)
O=C1CC(c2cccc(Cl)c2)CC(O)=C1C=Nc1ccccc1 (centres undefined) | -1.34% (inactive)
Cc1cccc(Nc2nc3c(S(=O)(=O)c4ccccc4)nnn3c3ccccc23)c1C | -2.93% (inactive)
O=C(c1c(F)cccc1Cl)N1CCN(S(=O)(=O)c2ccc3c(c2)OCCCO3)CC1 | -1.76% (inactive)
Cc1ccc(-n2[nH]c(C)c(/C=N/NC(=O)c3cccc([N+](=O)[O-])c3)c2=O)cc1C | 34.1% (active)
COc1ccc(-c2nn(-c3ccccc3)cc2/C=N/Nc2ccccn2)cc1OC | 14.8% (active)
C/C(=N\NC(=S)NC1CCCCC1)c1ccc(C)o1 | 26.6% (inactive)
O=C(Nc1ccc(N2CCN(C(=O)c3ccccc3)CC2)c(Cl)c1)c1ncn[nH]1 | -0.606% (inactive)
O=C(/C=C/c1ccc(Cl)c([N+](=O)[O-])c1)c1ccc(O)cc1 | 11.3% (inactive)
CC(=O)Nc1ccc(S(=O)(=O)N2N=NC3C2C2CC4C3(CN(C(=O)OC(C)(C)C)S4(=O)=O)O2)cc1 (centres undefined) | 3.73% (inactive)
Cc1cc(C)nc(NS(=O)(=O)c2ccc(N3C(=O)C4CCCCC4C3=O)cc2)n1 (centres undefined) | 1.2% (inactive)
Cc1cc(C)cc(NS(=O)(=O)c2ccc(Oc3ncc(C(F)(F)F)cc3Cl)cc2)c1 | -3.33% (inactive)
COC(=O)c1cc(C)sc1NC(=O)CC1Nc2ccccc2NC1=O (centres undefined) | 22.8% (active)
O=C(CCN1CCCCC1)N=Nc1c(O)[nH]c2ccccc12 | 2.5% (inactive)
CC(=O)c1ccc2c(c1)c1ccccc1n2CC(C)C | 3.09% (inactive)
CN(C)CCOCCOc1ccc(Cl)c2ccccc12 | -1.16% (inactive)
Cc1cc(=O)oc2cc(OCC(=O)N3CCN(c4ccc(F)cc4)CC3)c(Cl)cc12 | -1.36% (inactive)
O=C(OCc1ccc(Br)cc1)c1cccc(-c2nnc(-c3ccccc3)o2)c1 | 13.9% (inactive)
CC(C)c1ccc(NC(=O)[C@@H](NC(=O)N2CC(=O)Nc3ccccc32)C(C)C)cc1 | 1.52% (inactive)
CCn1c(SCC(=O)NC2CC2)nnc1-c1ccncc1 | 5.06% (inactive)
COc1ccc(CNC(=O)COC(=O)/C=C/c2ccc(S(=O)(=O)N3CCOCC3)cc2)cc1 | 9.31% (inactive)
CCSc1nnc(-c2cc3c(s2)-c2ccccc2CC3)o1 | 40.7% (active)
Cc1cnc(NC(=O)CSc2nnc(C)s2)s1 | 20.1% (inactive)

Compound | max response
O=c1c(-c2ccccc2)coc2cc(O)ccc12 | 51.6% (active)
O=C(N/N=C/c1cccc([N+](=O)[O-])c1)c1ccncc1 | 11% (active)
CC(CC(=O)N1CCN(S(=O)(=O)c2ccccc2)CC1)n1cncn1 (centres undefined) | -1.89% (inactive)
CC(=O)Oc1ccc2c(c1)C(=O)c1ccccc1C2=O | 8.81% (inactive)
CCCc1cc(C(=O)Nc2ccc(C(=O)OC)cc2)cs1 | 18.2% (active)
O=C(Cc1c[nH]c2ccccc12)OCCOC(=O)Cc1c[nH]c2ccccc12 | -4.53% (inactive)
Cc1nn2cc(-c3ccc(Cl)cc3)cnc2c1Br | 23.7% (active)
CCOc1ccc(-n2c(SCC(=O)OC)nc3sc4c(c3c2=O)CCN(C)C4)cc1 | -9.49% (inactive)
CN(Cc1cccnc1)C(=O)c1cc(COc2ccc3ncccc3c2)on1 | 7.18% (inactive)
CN(c1ccccc1)S(=O)(=O)c1ccc(NC(=O)COc2ccccc2)cc1 | -1.66% (inactive)
Cc1ccc(NC(=O)COc2ccc(/C=N\NC(=O)c3cccnc3)cc2)cc1C | 12.4% (inactive)
CC1CCCCN1CCCNC(=O)Cn1ncc2c([nH]c3ccccc32)c1=O (centres undefined) | -1.43% (inactive)
COc1ccc(N2CCN(C(=O)CSc3nnc4ncccn34)CC2)cc1 | -1.32% (inactive)
CCN(CC)CCCNC(=O)c1cn(C)c2ccc(S(=O)(=O)N(C)C3CCCCC3)cc2c1=O | -5.84% (inactive)
N#C/C(=C1\CCCN1)c1nc(-c2ccccc2)cs1 | 23% (active)
CN1C=CC=C/C1=C1\SC(=S)N(Cc2ccccc2)C1=O | 3.74% (inactive)
CCCc1nc2scc(-c3ccc(C)cc3)c2c(=O)n1N | 25.8% (inactive)
CCc1ccccc1NC(=O)c1ccc2snnc2c1 | -0.462% (inactive)
CNC(=O)COC(=O)c1cc(-c2ccc(OC)cc2)nc2ccccc12 | 10.9% (inactive)
COc1cc(C2C3=C(CCCC3=O)OC3=C2C(=O)CCC3)ccc1OCC(=O)Nc1ccccc1 | 4.65% (inactive)
